# The supplement of paper PMC9694430
# Columns and labels:
# Assay in all cases: thermal shift delta Tm vs DMSO control; higher = stronger stabilization (binding)
# Conditions in all cases: 12.5 µM; protein concentration 2 µM
# LOC_OS01G01410-cb001 = test system: LOC_OS01G01410-cb001
# How it was run: (§1)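 Rice kinase domain constructs were expressed in E. coli, purified, and tested by differential scanning fluorimetry with compound added in DMSO. Each well of a 96-well plate held 19.5 μl of 2 μM kinase in 100 mM potassium phosphate pH 7.5, 150 mM NaCl, 10% glycerol and 5 × SYPRO Orange, and fluorescence was read from 25°C to 95°C at 0.05°C/s. The melting temperature shift is the mean of triplicates, taken against protein with DMSO alone after Boltzmann fitting.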
# LOC_OS01G02750-cb003 = test system: LOC_OS01G02750-cb003
# How it was run: as §1
# LOC_OS01G10900-cb004 = test system: LOC_OS01G10900-cb004
# How it was run: as §1
# LOC_OS01G13800-cb001 = test system: LOC_OS01G13800-cb001
# How it was run: as §1
# LOC_OS01G14860-cb001 = test system: LOC_OS01G14860-cb001
# How it was run: as §1
# LOC_OS01G21960-cb002 = test system: LOC_OS01G21960-cb002
# How it was run: as §1
# LOC_OS01G39600-cb002 = test system: LOC_OS01G39600-cb002
# How it was run: as §1
# LOC_OS01G48390-cb002 = test system: LOC_OS01G48390-cb002
# How it was run: as §1
# LOC_OS01G51400-cb002 = test system: LOC_OS01G51400-cb002
# How it was run: as §1
# LOC_OS01G52050-cb004 = test system: T1, LOC_OS01G52050-cb004
# T1 sequence (whole entry): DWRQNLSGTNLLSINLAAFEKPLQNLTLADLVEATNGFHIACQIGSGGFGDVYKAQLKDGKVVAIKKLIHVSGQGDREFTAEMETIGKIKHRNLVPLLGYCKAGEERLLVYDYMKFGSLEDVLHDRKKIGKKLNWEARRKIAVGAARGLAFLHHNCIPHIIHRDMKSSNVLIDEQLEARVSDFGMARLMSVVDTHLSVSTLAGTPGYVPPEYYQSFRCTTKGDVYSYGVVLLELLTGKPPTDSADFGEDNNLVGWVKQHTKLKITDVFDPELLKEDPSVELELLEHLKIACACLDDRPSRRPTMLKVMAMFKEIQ
# How it was run: as §1
# LOC_OS01G57100-cb003 = test system: LOC_OS01G57100-cb003
# How it was run: as §1
# LOC_OS01G60330-cb001 = test system: LOC_OS01G60330-cb001
# How it was run: as §1
# LOC_OS01G60700-cb002 = test system: LOC_OS01G60700-cb002
# How it was run: as §1
# LOC_OS01G63280-cb003 = test system: LOC_OS01G63280-cb003
# How it was run: as §1
# LOC_OS01G67340-cb003 = test system: LOC_OS01G67340-cb003
# How it was run: as §1
# LOC_OS01G70970-cb002 = test system: LOC_OS01G70970-cb002
# How it was run: as §1
# LOC_OS02G07810-cb001 = test system: LOC_OS02G07810-cb001
# How it was run: as §1
# LOC_OS02G08530-cb003 = test system: LOC_OS02G08530-cb003
# How it was run: as §1
# LOC_OS02G14120-cb001 = test system: LOC_OS02G14120-cb001
# How it was run: as §1
# LOC_OS02G17970-cb001 = test system: LOC_OS02G17970-cb001
# How it was run: as §1
SMILES,thermal shift delta Tm (LOC_OS01G01410-cb001),thermal shift delta Tm (LOC_OS01G02750-cb003),thermal shift delta Tm (LOC_OS01G10900-cb004),thermal shift delta Tm (LOC_OS01G13800-cb001),thermal shift delta Tm (LOC_OS01G14860-cb001),thermal shift delta Tm (LOC_OS01G21960-cb002),thermal shift delta Tm (LOC_OS01G39600-cb002),thermal shift delta Tm (LOC_OS01G48390-cb002),thermal shift delta Tm (LOC_OS01G51400-cb002),thermal shift delta Tm (LOC_OS01G52050-cb004),thermal shift delta Tm (LOC_OS01G57100-cb003),thermal shift delta Tm (LOC_OS01G60330-cb001),thermal shift delta Tm (LOC_OS01G60700-cb002),thermal shift delta Tm (LOC_OS01G63280-cb003),thermal shift delta Tm (LOC_OS01G67340-cb003),thermal shift delta Tm (LOC_OS01G70970-cb002),thermal shift delta Tm (LOC_OS02G07810-cb001),thermal shift delta Tm (LOC_OS02G08530-cb003),thermal shift delta Tm (LOC_OS02G14120-cb001),thermal shift delta Tm (LOC_OS02G17970-cb001)
CC(C)(C)S(=O)(=O)c1ccc2nccc(Nc3n[nH]c4ccc(F)cc34)c2c1,0.34 °C,1.74 °C,0.48 °C,-0.44 °C,0.3 °C,0.28 °C,1.01 °C,1.31 °C,0.33 °C,0.16 °C,0.91 °C,0.99 °C,0.81 °C,-0.25 °C,0.66 °C,0.6 °C,0.19 °C,0.61 °C,0.25 °C,0.37 °C
COc1ccc(S(=O)(=O)N(C(C)=O)c2ccccc2/C=C/c2cc[n+]([O-])cc2)cc1,-0.1 °C,0.48 °C,0.77 °C,0.64 °C,0.58 °C,0.67 °C,-0.39 °C,0.12 °C,-0.08 °C,0.02 °C,1.85 °C,0.75 °C,0.63 °C,0.55 °C,-0.3 °C,0.2 °C,1.33 °C,0.62 °C,2.16 °C,1.01 °C
COc1ccc(-c2nc(N3CCOCC3)c3sc(CN(C)c4ncc(C(=O)NO)cn4)cc3n2)cn1,0.62 °C,1.67 °C,0.67 °C,0.23 °C,0.42 °C,0.88 °C,0.28 °C,0.53 °C,0.43 °C,-0.17 °C,2.79 °C,1.04 °C,0.58 °C,0.34 °C,0.21 °C,0.21 °C,1.31 °C,0.97 °C,0.54 °C,0.14 °C
O=C(NCCCNc1nc(Nc2cccc(NC(=O)N3CCCC3)c2)ncc1I)c1cccs1,4.61 °C,2.64 °C,1.85 °C,-0.09 °C,5.77 °C,3.44 °C,8.52 °C,2.91 °C,1.38 °C,10.7 °C,1.91 °C,11.8 °C,0.35 °C,0.47 °C,2.07 °C,8.4 °C,1.11 °C,2.77 °C,9.13 °C,0.49 °C
C=CC(=O)Nc1cc(Nc2nccc(-c3cn(C)c4ccccc34)n2)c(OC)cc1N(C)CCN(C)C [Osimertinib (AZD9291)],0.41 °C,0.94 °C,0.45 °C,-0.53 °C,0.01 °C,0.34 °C,0.02 °C,-0.33 °C,0.43 °C,0.11 °C,-0.15 °C,1.07 °C,1.16 °C,0.43 °C,0.42 °C,0.32 °C,0.03 °C,3.79 °C,3.74 °C,-0.32 °C
COc1cc2ncnc(Sc3nnc(C)s3)c2cc1OC,1.2 °C,0.37 °C,0.57 °C,-0.34 °C,0.11 °C,0.06 °C,-0.24 °C,2.02 °C,0.02 °C,0.91 °C,0.73 °C,0.26 °C,0.74 °C,-0.21 °C,0.41 °C,-0.08 °C,-0.06 °C,0.96 °C,2.55 °C,-0.07 °C
OC(c1cc(-c2ccc(Cl)cc2)nc2ccccc12)C1CCCCN1 (stereo not given) [Vacquinol-1],0.1 °C,1.71 °C,0.31 °C,1.34 °C,0.11 °C,1.18 °C,-0.2 °C,0.86 °C,0.34 °C,0.54 °C,2.48 °C,1.32 °C,1.39 °C,0.78 °C,1.06 °C,0.39 °C,0.67 °C,0.72 °C,0.39 °C,0.79 °C
